For three compounds, growth results are on record in PubChem BioAssay (NCI).

Compounds without any hit were thinned out: in the full panel of roughly 83,000, 20% have a hit.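 Negative percent growth values reflect cell death: -40 means 40% of the cells present at the start died, and -100 means all died.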 Activity calls are given as the source filed them. How the source made its calls: active means growth percent below 10; inactive means the rest.

What all share (assay): NCI-60 one-dose screen, 48 h (100 = growth as untreated, 0 = no growth, -100 = all killed)
Holding throughout (details): 10 µM unless noted

Experiment [1] deals with SR leukemia.
The test system of experiment [2] is RPMI-8226 leukemia.
The test system of experiment [3] is OVCAR-8 ovarian.
Experiment [4] concerns OVCAR-4 ovarian.
Experiment [5] relates to SK-OV-3 ovarian.
Experiment [6] deals with IGROV1 ovarian.
For experiment [7], the system named is OVCAR-3 ovarian.
Experiment [8] concerns HS 578T breast.
The subject of experiment [9] is NCI/ADR-RES ovarian.
In experiment [10] the test system is OVCAR-5 ovarian.

On to `O=C1NC(=S)NC(=O)C1=Cc1cn(Cc2ccccn2)c2ccccc12`, for which the growth in experiment [1] is 13.1% (inactive); in [2], 91.2% (inactive); in [3], 51.7% (inactive); in experiment [4] it was 80.8% (inactive); in experiment [5], 85.5% (inactive); in [6], 11.3% (inactive). Besides, the figures for the growth in experiment [7], in experiment [8] and in experiment [9] were 33.5% (inactive), 81.9% (inactive) and 85.1% (inactive), respectively.

Consider `COc1ccc(C2CC(c3cccc(Nc4ccncc4)c3)=NN2c2ccc(Cl)cc2)cc1` (configuration not stated), for which the growth is 1.94% (active) in [1]; 0.0835% (active) in [2]; -23.4% (active) in [3]; 37.7% (inactive) in experiment [4]; 63.9% (inactive) in [5]; 23% (inactive) in [6]. The growth in experiment [7] was 39.6% (inactive); in experiment [8], 60.7% (inactive); in experiment [9] it was 62.3% (inactive).

`COc1ccc(-c2nc(N/N=C/c3cccc(Br)c3)nc(N3CCOCC3)c2C#N)cc1`: the growth in [1] is -21.3% (active); in experiment [2], 35.8% (inactive); in [10] it was 111% (inactive); in [4], 81.2% (inactive); in experiment [5], 97.1% (inactive); in experiment [6], 89.1% (inactive). Moreover, the growth is 74.6% (inactive) in experiment [7], 68% (inactive) in experiment [8] and 83.3% (inactive) in experiment [9].
